Measurements taken from PubChem BioAssay AID2284368 (EPA ToxCast).
Results filed as inconclusive are left out. Activity calls are given as the source filed them. How the source made its calls: active means hit-call score of the fitted dose curve at least 0.9, where 1 is the maximum; inconclusive means response in the unintended direction; inactive means score below 0.9.

These molecules were tested against Estrogen receptor (Homo sapiens) (UniProt P03372) (assay: ATG_hERa_EcoTox2: Attagene TRANS-FACTORIAL EcoTox-2 HepG2 Assay for human Estrogen Receptor (ER)).
Estrogen receptor (Homo sapiens), sequence (P03372 whole entry, looked up): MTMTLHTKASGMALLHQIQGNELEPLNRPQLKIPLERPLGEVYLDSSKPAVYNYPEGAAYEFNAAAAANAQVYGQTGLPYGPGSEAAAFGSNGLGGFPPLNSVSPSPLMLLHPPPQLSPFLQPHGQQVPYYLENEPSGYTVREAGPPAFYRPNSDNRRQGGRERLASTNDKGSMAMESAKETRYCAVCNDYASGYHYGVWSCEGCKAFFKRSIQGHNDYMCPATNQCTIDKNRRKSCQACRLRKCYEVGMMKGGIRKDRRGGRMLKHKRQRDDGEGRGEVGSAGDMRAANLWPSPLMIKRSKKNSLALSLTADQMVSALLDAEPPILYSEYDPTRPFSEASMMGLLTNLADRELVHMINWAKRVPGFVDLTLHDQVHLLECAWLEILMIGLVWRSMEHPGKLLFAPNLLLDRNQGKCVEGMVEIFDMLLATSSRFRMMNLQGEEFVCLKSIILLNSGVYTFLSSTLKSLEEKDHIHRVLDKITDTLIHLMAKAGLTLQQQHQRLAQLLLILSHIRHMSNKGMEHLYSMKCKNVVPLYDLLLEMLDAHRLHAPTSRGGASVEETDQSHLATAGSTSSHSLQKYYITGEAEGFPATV
Method: ATG_EcoTox2 is a cell-based, multiplexed assay created by modifying the existing Attagene TRANS-FACTORIAL system to include a panel of nuclear receptors from some or all the following species: human (Homo sapiens), african clawed frog (Xenopus laevis), rainbow trout (Oncorhynchus mykiss), japanese medaka (Oryzias latipes), and zebrafish (Danio rerio). The ECOTOX2-FACTORIAL format uses HepG2, a human liver cell line, with measurements taken at 24 hours after chemical dosing in a 24-well plate. ATG_hERa_EcoTox2 is one of 29 assay components measured or calculated from the ATG_EcoTox2 assay. It is designed to make measurements of mRNA induction, a form of inducible reporter, as detected with fluorescence intensity signals by Reverse transcription polymerase chain reaction (RT-PCR) and Capillary electrophoresis technology.The assay endpoint ATG_hERa_EcoTox2 was analyzed in the positive analysis fitting direction relative to DMSO as the negative control and baseline of activity. Using a type of inducible reporter, measures of mRNA for gain-of-signal activity can be used to understand the reporter gene at the transcription factor-level as they relate to the gene ER. Furthermore, this assay endpoint can be referred to as a primary readout, because this assay has produced multiple assay endpoints where this one serves a reporter gene function. To generalize the intended target to other relatable targets, this assay endpoint is annotated to the nuclear receptor intended target family, where the subfamily is steroidal.
Human liver HepG2 cells are transiently transfected with multiple reporter transcription units (MRTUs) in 6-well plates using FuGene 6 reagent (Roche; 3 ml FuGene/1 mg DNA). The MRTU constructs are regulated by a cis-regulating element (promoter). Each RTU expresses a GAL4-UAS that regulates the transcription of a nearby target reporter gene sequence. A major difference between the CIS and TRANS system is that in CIS activities of endogenous TFs are measured, whereas the TRANS assay evaluates changes in activities of exogenous, chimeric NR-Gal4 proteins. […] At the end of 24 hour incubation, total RNA was isolated using TriZol reagent (Invitrogen). The isolated RNA is then reverse-transcribed using oligo(dT) primer and Mo-MLV reverse transcriptase (Invitrogen) with DNAse I (Ambion) treatment for 30 min. The one-tenth of the produced cDNA was amplified by PCR using Taq DNA polymerase (Invitrogen) and two reporter sequence-specific primers. […] The fragments were purified using Qiaquick PCR columns (Qiagen), analyzed on an ABI 3130xL genetic analyzer (Applied Biosystems) with peak positions identified by using a set of X-rhodamine (ROX)-labeled MapMarker1000 molecular weight standards (BioVentures). […]
For `O=S(=O)(O)C(F)(F)C(F)(F)C(F)(F)C(F)(F)C(F)(F)C(F)(F)F`, the AC50 was 50 µM (active). With `[Cl][Sn]([c]1ccccc1)([c]1ccccc1)[c]1ccccc1` the outcome was “inactive”. For `O=P(Oc1ccccc1)(Oc1ccccc1)Oc1ccccc1`, the AC50 was 3.41 µM (active). `CCCCOCN(C(=O)CCl)c1c(CC)cccc1CC` was tested, and the outcome was “inactive”.
